Measured values published in the supplement of paper PMC7393113.
± gives the standard deviation of the averaged measurements.

Tested on: iBMDM (immortalised mouse bone-marrow-derived macrophages), LPS-stimulated
Test: mitochondrial superoxide (MitoSOX fluorescence) fold increase over unstimulated control; higher = more LPS-induced mitochondrial ROS (less inhibition)
Settings: inhibitor concentration: 500 nM, LPS: 100 ng/ml
Procedure, shortened: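 Values are fold induction of mitochondrial superoxide relative to untreated macrophages, as a mean of replicates. Immortalised mouse bone-marrow-derived macrophages, seeded in triplicate in black 96-well plates, spent 20 h in phenol-red-free 1% FCS/DMEM before a 30 min pretreatment with kinase inhibitors (500 nM). After 10 min loading with 1 μM MitoSox, cells received LPS (100 ng/ml), and fluorescence (510/580 nm) was measured every 60 min for 4 h.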

| Structure (SMILES) | mitochondrial superoxide (time after LPS: 1 h) | mitochondrial superoxide (time after LPS: 2 h) | mitochondrial superoxide (time after LPS: 4 h) |
| --- | --- | --- | --- |
| COc1cc(N2CCC(N3CCN(C)CC3)CC2)ccc1Nc1ncc(Cl)c(Nc2ccccc2S(=O)(=O)C(C)C)n1 | 1.24 ± 0.068 | 1.3 ± 0.019 | 1.47 ± 0.04 |
| CCN(CC)CCCCNc1ncc2cc(-c3cc(OC)cc(OC)c3)c(NC(=O)NC(C)(C)C)nc2n1 | 1.16 ± 0.036 | 1.11 ± 0.048 | 1.12 ± 0.045 |
| Cn1cc(-c2ccc3ncc(Cc4ccc5ncccc5c4)n3n2)cn1 | 1.24 ± 0.1 | 1.34 ± 0.053 | 1.61 ± 0.14 |
| Nc1ccc(C(=O)Nc2cccc(-c3nc(N4CCOCC4)c4oc5ncccc5c4n3)c2)cn1 | 1.15 ± 0.037 | 1.23 ± 0.053 | 1.24 ± 0.028 |
| O=C(Cc1ccc(-c2ccc(OCCN3CCOCC3)cc2)cn1)NCc1ccccc1 | 1.31 ± 0.1 | 1.4 ± 0.1 | 1.61 ± 0.11 |
| CO[C@@H](C(=O)N1Cc2[nH]nc(NC(=O)c3ccc(N4CCN(C)CC4)cc3)c2C1)c1ccccc1 | 1.3 ± 0.035 | 1.38 ± 0.029 | 1.48 ± 0.038 |
| CNCc1ccc(-c2cc(-c3nc(-c4ccc(S(=O)(=O)C(C)C)cc4)cnc3N)on2)cc1 | 1.12 ± 0.068 | 1.24 ± 0.057 | 1.26 ± 0.018 |
| CC(C)(C)c1cc(/C=C(\C#N)C(N)=S)cc(C(C)(C)C)c1O [Tyrphostin AG 879] | 1.37 ± 0.06 | 1.42 ± 0.037 | 1.61 ± 0.037 |
| Cc1ccc(Nc2nccc(N(C)c3ccc4c(C)n(C)nc4c3)n2)cc1S(N)(=O)=O [Pazopanib] | 1.19 ± 0.042 | 1.13 ± 0.082 | 1.26 ± 0.015 |
| COc1ccc(Cl)cc1NC(=O)Nc1cc(C)nc2ccccc12 | 1.42 ± 0.05 | 1.55 ± 0.055 | 1.652 ± 0.011 |
| Nc1nccc(Oc2ccc(NC(=O)c3c[nH]cc(-c4ccc(F)cc4)c3=O)cc2F)c1Cl | 1.21 ± 0.032 | 1.22 ± 0.043 | 1.37 ± 0.11 |
| Cc1cc(Nc2ncc(Cl)c(Nc3ccccc3S(=O)(=O)C(C)C)n2)c(OC(C)C)cc1C1CCNCC1 | 1.2 ± 0.013 | 1.32 ± 0.033 | 1.39 ± 0.024 |
